Experimental findings from PubChem BioAssay (NCI) are described below.

The structures appear in SMILES notation. Compounds without any hit were thinned out: in the full panel of roughly 83,000, 20% have a hit.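 Plates (96-well) were seeded with cells, treated with compound at one concentration, and incubated for 48 hours before percent growth was determined.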 Unmarked numbers belong to inactive results. Activity calls are given as the source filed them. How the source made its calls: active means growth percent below 10; inactive means the rest.

Holding throughout (experiment): NCI-60 one-dose screen, 48 h (100 = growth as untreated, 0 = no growth, -100 = all killed)
Common to all, as to settings: 10 µM unless noted

For experiment [1], the system named is T-47D breast.
For experiment [2], the system named is MDA-MB-435 melanoma.
For experiment [3], the system named is SW-620 colon.
Experiment [4] has as its system MCF7 breast.
In experiment [5] the test system is HCT-116 colon.
For experiment [6], the system named is HCC-2998 colon.
Experiment [7] relates to KM12 colon.
Experiment [8] deals with BT-549 breast.

As to `CCCC1OC(c2ccco2)OCC1CC` (centres undefined), the growth in experiment [1] is 103%; in experiment [2], 108%; in experiment [3] it was 99.1%; in experiment [4], 117%; in experiment [5] it was 99%; in experiment [6], 101%. Further, the growth in experiment [7] was 103%.
As to `O=C(CC(CC(=O)c1ccccc1)c1ccccn1)c1ccccc1`, the growth was 97.2% in experiment [1]; 101% in experiment [8]; 101% in experiment [3]; 107% in experiment [4]; 94% in experiment [5]; 97% in experiment [6]. The growth in experiment [7] was 102%.
For the compound `CC(=O)[C@@]1(O)CC[C@H]2[C@@H]3CC[C@@H]4CC(=O)CC[C@]4(C)[C@H]3[C@@H](O)C[C@@]21C`, the growth is 88.2% in experiment [1]; 102% in experiment [8]; 100% in experiment [3]; 93.6% in experiment [4]; 107% in experiment [5]; 98.4% in experiment [6]. Besides, the growth in experiment [7] is 101%.
On to `OCC(O)COc1ccc(Cl)cc1Cl` (centres undefined), for which the growth was 81.5% in experiment [1]; 101% in experiment [8]; 114% in experiment [3]; 95.6% in experiment [4]; 93% in experiment [5]; 98.3% in experiment [6]. In addition, in experiment [7], the growth was 106%.
With `COc1c(CNC(=O)CCl)cc2[nH]c(C)cc2c1CNC(=O)CCl`, the growth in experiment [1] was 59.2%; in experiment [8], 58.9%; in experiment [4] it was 36%; in experiment [5], 41.7%; in experiment [7], 59.2%.
In the case of `CCOC(=O)c1ccc(NC(C)=O)o1`, the growth in experiment [1] is 93.5%; in experiment [8], 104%; in experiment [3], 78.7%; in experiment [4], 96.9%; in experiment [5], 101%; in experiment [7], 102%.
As for `Cc1ccc([N+](=O)[O-])c(C)n1`, the growth in experiment [1] was 102%; in experiment [2] it was 99.8%; in experiment [3], 99.5%; in experiment [4] it was 96.2%; in experiment [5], 104%; in experiment [6], 103%.
Turning to `CC12CCC3c4ccc(O)cc4CCC3C1CCC2=O` (centres undefined), the growth in experiment [1] is 103%; in experiment [8], 89.2%; in experiment [3] it was 110%; in experiment [4], 128%; in experiment [5], 95.3%; in experiment [6], 102%. The growth in experiment [7] was 109%.
As to `O=C1C=C[C@H](O)[C@@]2(CO)O[C@@H]12`, the growth in experiment [1] was 94.2%; in experiment [2], 77%; in experiment [3], 13.9%; in experiment [4], 42.9%; in experiment [5], 19.9%; in experiment [6], 104%. Also, the growth in experiment [7] is 98.4%.
With `CCCCNC(=O)c1ccc(OCC)cc1`, the growth in experiment [1] was 96.1%; in experiment [2] it was 103%; in experiment [3] it was 97.9%; in experiment [4] it was 88.6%; in experiment [5], 90.5%; in experiment [6], 104%. Also, the growth in experiment [7] is 106%.
In the case of `CCCCCC#CC(=O)O`, the growth in experiment [1] is 85.2%; in experiment [8] it was 64.1%; in experiment [3], 104%; in experiment [4], 95.4%; in experiment [5], 112%; in experiment [6] it was 113%. Besides, the growth in experiment [7] was 121%.
On to `CCC(=O)Oc1ccc2ccccc2c1`, for which the growth is 74.9% in experiment [1]; 101% in experiment [2]; 85.7% in experiment [3]; 101% in experiment [4]; 102% in experiment [5]; 88.7% in experiment [6]. In experiment [7], the growth was 99.6%.
In the case of `CC(=O)C1C(=O)C(=O)N(c2ccc(Cl)c(Cl)c2)C1=O` (centres undefined), the growth in experiment [1] was 93.2%; in experiment [2], 103%; in experiment [3] it was 108%; in experiment [4], 89.1%; in experiment [5], 91.3%; in experiment [6], 101%. The growth in experiment [7] is 103%.
As to `C=CCC(OC(C)=O)c1ccc(C(C)C)cc1` (centres undefined), the growth in experiment [1] is 115%; in experiment [2], 124%; in experiment [3] it was 107%; in experiment [4], 113%; in experiment [5], 110%; in experiment [6] it was 103%. Besides, in experiment [7], the growth was 114%.
Turning to `Cc1ccc2nc(-c3ccc(N=Cc4ccccc4O)cc3)sc2c1`, the growth was 69% in experiment [1]; 105% in experiment [2]; 97.8% in experiment [3]; 77.1% in experiment [4]; 79.2% in experiment [5]; -12.3% (active) in experiment [6]. The growth in experiment [7] was 99.2%.
Take `COCC(N)=O`: the growth is 98.4% in experiment [1]; 105% in experiment [2]; 99.7% in experiment [3]; 102% in experiment [4]; 99% in experiment [5]; 110% in experiment [6]. Moreover, in experiment [7], the growth was 98.9%.
With `CC(=O)Nc1ccc(C(=O)c2ccc(S(=O)(=O)Nc3ccccc3)cc2)cc1`, the growth is 99.2% in experiment [1]; 101% in experiment [2]; 103% in experiment [3]; 85.3% in experiment [4]; 75.4% in experiment [5]; -97.1% (active) in experiment [6]. The growth in experiment [7] is 108%.
For `Cc1nc(C)c(C(=O)O)cc1C(=O)O`, the growth in experiment [1] is 122%; in experiment [2] it was 110%; in experiment [3], 109%; in experiment [4] it was 109%; in experiment [5], 111%; in experiment [6] it was 101%. Moreover, the growth in experiment [7] was 117%.
`O=C(c1cccc(C(=O)c2ccc3c4c(cccc24)C(=O)N(c2ccccc2)C3=O)c1)c1ccc2c3c(cccc13)C(=O)N(c1ccccc1)C2=O`: the growth in experiment [1] is 76.3%; in experiment [2], 107%; in experiment [3], 104%; in experiment [4], 86.8%; in experiment [5], 93.9%; in experiment [6] it was 114%. Also, in experiment [7], the growth is 98.2%.
Consider `N#Cc1ccc2nc[nH]c2c1`, for which the growth is 107% in experiment [1]; 109% in experiment [2]; 104% in experiment [3]; 96.8% in experiment [4]; 105% in experiment [5]; 110% in experiment [6]. For the same compound, in experiment [7], the growth was 98.5%.
Consider `CC(=O)c1ccc(C)cc1`, for which the growth is 120% in experiment [1]; 112% in experiment [2]; 106% in experiment [3]; 100% in experiment [4]; 105% in experiment [5]; 105% in experiment [6]. Also, the growth in experiment [7] was 106%.
Consider `C=CCNC(=S)N/C=C(/C(=O)c1ccccc1)c1ccccc1`, for which the growth in experiment [1] was 99.4%; in experiment [2], 98.6%; in experiment [3], 98.9%; in experiment [4], 97.6%; in experiment [5], 115%; in experiment [6], 105%. For the same compound, in experiment [7], the growth was 104%.
`CC1CC2C3CCC4=CC(=O)CCC4(C)C3CCC2(C)C1(O)C(=O)CO` (centres undefined): the growth in experiment [1] is 103%; in experiment [2] it was 115%; in experiment [3], 113%; in experiment [4] it was 99.8%; in experiment [5], 109%; in experiment [6], 104%. In addition, in experiment [7], the growth was 119%.
`CN1C(=O)NC(c2ccc(Cl)cc2)(c2ccc(Cl)cc2)C1=O`: the growth in experiment [1] was 94.2%; in experiment [2] it was 97.3%; in experiment [3], 103%; in experiment [4], 102%; in experiment [5], 88.2%; in experiment [6] it was 101%. Moreover, the growth in experiment [7] was 87.9%.
`O=C(OCC1CCCO1)c1ccc([N+](=O)[O-])cc1` (centres undefined): the growth was 84.8% in experiment [1]; 109% in experiment [2]; 91.8% in experiment [3]; 95.6% in experiment [4]; 103% in experiment [5]; 117% in experiment [6]. Further, the growth in experiment [7] was 109%.
For the compound `c1ccc2[nH]c(Cc3nc4ccccc4[nH]3)nc2c1`, the growth in experiment [1] is 89.3%; in experiment [2], 101%; in experiment [3], 105%; in experiment [4], 84.9%; in experiment [5], 89.8%; in experiment [6], 108%. Besides, the growth in experiment [7] is 97.6%.
For the compound `COC1C(=O)CCC2(CO2)C1(O)C1(C)OC1CCC(C)C` (centres undefined), the growth is 81.2% in experiment [1]; 63.8% in experiment [2]; 60.5% in experiment [3]; 69.1% in experiment [4]; 52.5% in experiment [5]; 76.4% in experiment [6]. In addition, the growth in experiment [7] was 74%.
`CCOC(=O)c1ccc(NC(=O)Nc2nccs2)cc1`: the growth in experiment [1] is 57.3%; in experiment [2], 5.34% (active); in experiment [3] it was 16.5%; in experiment [4] it was 0.495% (active); in experiment [5] it was 1.86% (active); in experiment [6] it was -27.7% (active). In addition, in experiment [7], the growth is -33.3% (active).
`O=C(NC1CCCCC1)c1ccc(Cl)cc1`: the growth in experiment [1] was 85.1%; in experiment [2], 105%; in experiment [3] it was 103%; in experiment [4] it was 104%; in experiment [5], 106%; in experiment [6], 106%. Moreover, the growth in experiment [7] was 102%.
As to `CN=S(=O)(OCCCCCOS(=O)(=NC)c1ccc(C)cc1)c1ccc(C)cc1` (centres undefined), the growth was 88.5% in experiment [1]; 91.9% in experiment [2]; 84.9% in experiment [3]; 87.6% in experiment [4]; 75.2% in experiment [5]; 91.5% in experiment [6]. Also, the growth in experiment [7] was 98.2%.
Consider `O=c1cc(Cl)nc2ccccn12`, for which the growth in experiment [1] is 103%; in experiment [2], 108%; in experiment [3], 105%; in experiment [4] it was 91.4%; in experiment [5], 99.6%; in experiment [6], 102%. For the same compound, the growth in experiment [7] is 96.6%.
Turning to `C/C=C/C1OCC(CC)C(CCC)O1` (centres undefined), the growth is 107% in experiment [1]; 107% in experiment [2]; 105% in experiment [3]; 95.8% in experiment [4]; 103% in experiment [5]; 124% in experiment [6]. Also, in experiment [7], the growth is 102%.
As to `O=C(CCl)Oc1ccc([N+](=O)[O-])cc1`, the growth in experiment [1] is 105%; in experiment [2] it was 107%; in experiment [3] it was 113%; in experiment [4] it was 99.5%; in experiment [5], 110%; in experiment [6] it was 102%. Moreover, the growth in experiment [7] was 107%.
`COC(=O)Cc1cc(COC(C)=O)ccc1C`: the growth in experiment [1] was 110%; in experiment [2], 116%; in experiment [3], 110%; in experiment [4] it was 106%; in experiment [5] it was 104%; in experiment [6], 106%. Further, the growth in experiment [7] is 114%.
As to `Cc1cccc(-[n+]2noc(N)n2)c1`, the growth in experiment [1] was 59%; in experiment [2], 83.7%; in experiment [3], 86.3%; in experiment [4], 76%; in experiment [5], 82.2%; in experiment [6], 79%. Also, the growth in experiment [7] was 70.2%.
Consider `Nc1cc2ccccc2c(O)c1O`, for which the growth is -0.96% (active) in experiment [1]; -81.1% (active) in experiment [2]; -33.6% (active) in experiment [3]; -43.2% (active) in experiment [4]; -66.9% (active) in experiment [5]; 113% in experiment [6]. Also, the growth in experiment [7] is 62.3%.
For `CC1(C)C2CCC1(C)C1(C2)OCCS1` (centres undefined), the growth is 93.9% in experiment [1]; 99.6% in experiment [2]; 100% in experiment [3]; 88.9% in experiment [4]; 110% in experiment [5]; 101% in experiment [6]. For the same compound, the growth in experiment [7] is 102%.
Consider `CSc1cnc2ccccc2n1`, for which the growth in experiment [1] is 81%; in experiment [2], 103%; in experiment [3], 93.9%; in experiment [4], 98.9%; in experiment [5], 99.2%; in experiment [6], 98.5%. Also, the growth in experiment [7] is 101%.
Regarding `NC(=O)N1CCOCC1`, the growth in experiment [1] is 97.4%; in experiment [2] it was 116%; in experiment [3], 112%; in experiment [4] it was 93%; in experiment [5], 106%; in experiment [6] it was 112%. For the same compound, in experiment [7], the growth is 108%.
